Measured values published in PubChem BioAssay AID1159580 (chemical genetic matrix, 2015).
Several values for one entry are separate records, joined by “and”; a condition that tells them apart may be missing. Equal values may be shown once. Screen size: about 5,500 compounds; about 2,000 (36%) were called active. Inconclusive results (about 18%) are left out. Cut-off read from the data, not from the text of the source: active = normalized growth mostly below about 0.91 (no sharp cut-off); inconclusive = no clear call, values can overlap the other calls; inactive = mostly above about 0.92. The list shows a part of the results.

Experiment: chemical genetic growth profiling, strain panel (AID 1159580);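 note: tested at 20 µM; growth read once vehicle control cultures reached saturation at 30 °C; 1 = growth at the plate median or of vehicle wells; lower values mean less growth of the strain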
Conditions: growth OD
[1] = S. cerevisiae deletion strains, locus YAL013W, strain DEP1, active compounds read low
[2] = S. cerevisiae deletion strains, locus YBR229C, strain ROT2, active compounds read low
[3] = S. cerevisiae deletion strains, locus YDL101C, strain DUN1, active compounds read low
[4] = S. cerevisiae deletion strains, locus YDR150W, strain NUM1, active compounds read low
[5] = S. cerevisiae deletion strains, locus YEL061C, strain CIN8, active compounds read low
[6] = S. cerevisiae deletion strains, locus YGR078C, strain PAC10, active compounds read low
[7] = S. cerevisiae deletion strains, locus YHR030C, strain SLT2, active compounds read low
[8] = S. cerevisiae deletion strains, locus YHR087W, strain rtc3, active compounds read low
[9] = S. cerevisiae deletion strains, locus YJL187C, strain SWE1, active compounds read low
[10] = S. cerevisiae deletion strains, locus YJR043C, strain POL32, active compounds read low
[11] = S. cerevisiae deletion strains, locus YJR075W, strain HOC1, active compounds read low
[12] = S. cerevisiae deletion strains, locus YLR039C, strain RIC1, active compounds read low
[13] = S. cerevisiae deletion strains, locus YLR058C, strain SHM2 (second series), active compounds read low
[14] = S. cerevisiae deletion strains, locus YLR085C, strain ARP6, active compounds read low
[15] = S. cerevisiae deletion strains, locus YLR262C, strain YPT6, active compounds read low
[16] = S. cerevisiae deletion strains, locus YML094W, strain GIM5, active compounds read low
[17] = S. cerevisiae deletion strains, locus YMR219W, strain ESC1, active compounds read low
[18] = S. cerevisiae deletion strains, locus YMR263W, strain SAP30, active compounds read low
[19] = S. cerevisiae deletion strains, locus YNL153C, strain GIM3, active compounds read low
[20] = S. cerevisiae deletion strains, locus YNL298W, strain CLA4 (second series), active compounds read low
[21] = S. cerevisiae deletion strains, locus YNL322C, strain KRE1, active compounds read low
[22] = S. cerevisiae deletion strains, locus YNR030W, strain Alg12, active compounds read low
[23] = S. cerevisiae deletion strains, locus YPL055C, strain LGE1, active compounds read low
[24] = S. cerevisiae deletion strains, locus YPL241C, strain CIN2, active compounds read low
[25] = S. cerevisiae deletion strains, locus YPR135W, strain CTF4, active compounds read low
[26] = S. cerevisiae strains, strain wild type, active compounds read low
[27] = S. cerevisiae deletion strains, locus YGR052W, strain FMP48, active compounds read low
[28] = S. cerevisiae deletion strains, locus YHR079C, strain IRE1, active compounds read low
[29] = S. cerevisiae deletion strains, locus YHR082C, strain KSP1, active compounds read low
[30] = S. cerevisiae deletion strains, locus YJL095W, strain BCK1, active compounds read low
[31] = S. cerevisiae deletion strains, locus YJR066W, strain TOR1, active compounds read low
[32] = S. cerevisiae deletion strains, locus YKL203C, strain TOR2, active compounds read low
[33] = S. cerevisiae deletion strains, locus YLR113W, strain HOG1, active compounds read low
[34] = S. cerevisiae deletion strains, locus YNL183C, strain NPR1, active compounds read low
[35] = S. cerevisiae deletion strains, locus YNL207W, strain RIO2, active compounds read low
[36] = S. cerevisiae deletion strains, locus YOR119C, strain RIO1, active compounds read low
[37] = S. cerevisiae deletion strains, locus YOR231W, strain MKK1, active compounds read low
[38] = S. cerevisiae deletion strains, locus YPL256C, strain CLN2, active compounds read low

Measured: normalized growth

Cc1cccc(NC(=S)NCc2ccncc2)c1
inactive: [1] 1 | [2] 1 | [3] 0.988 | [4] 1 | [5] 1.01 | [6] 1.01 | S. cerevisiae deletion strains, locus YGR229C, strain SMI1, active compounds read low 0.992 | [7] 0.857 | [8] 0.99 | [9] 1.02 | [10] 1 | [11] 0.987 | [12] 1.01 | [13] 1.01 | [14] 0.88 | [15] 1.01 | [16] 0.974 | [17] 1.01 | [18] 0.981 | [19] 0.993 | [20] 1.01 | [21] 1.01 | [22] 1.03 | [23] 1.03 | [24] 0.998 | [25] 0.928 | [26] 0.997

S=C(NCc1ccccc1)Nc1ccc(Cl)c(Cl)c1
active: [1] 0.884 | S. cerevisiae deletion strains, locus YCL061C, strain MRC1, active compounds read low 0.866 | [5] 0.835 | [6] 0.9 | [7] 0.382 and 0.745 | [28] 0.861 | [9] 0.891 | S. cerevisiae deletion strains, locus YKL190W, strain CNB1, active compounds read low 0.68 | [32] 0.803 | [12] 0.482 | [14] 0.332 | [15] 0.701 | [16] 0.677 | [18] 0.846 | [19] 0.907 | [20] 0.548 | [22] 0.701 | S. cerevisiae deletion strains, locus YOL006C, strain TOP1, active compounds read low 0.251 | [23] 0.689 | [24] 0.691 | [25] 0.471 | [26] 0.828
inactive: [2] 0.948 | [3] 0.935 | [4] 0.917 | [27] 0.878 | [29] 0.839 | [8] 0.964 | [30] 0.841 | [10] 0.978 | [31] 0.845 | [11] 0.897 | S. cerevisiae deletion strains, locus YKL171W, strain NNK1, active compounds read low 0.807 | [13] 0.938 | [33] 1.06 | [17] 0.962 | [34] 0.846 | [35] 0.829 | [21] 0.977 | [36] 0.77 | [37] 0.862 | [38] 0.916

O=S(=O)(NC(=S)Nc1ccc(Cl)c(Cl)c1)c1ccccc1
inactive: S. cerevisiae deletion strains, locus YAR019C, strain CDC15, active compounds read low 1.01 | S. cerevisiae deletion strains, locus YBL105C, strain PKC1, active compounds read low 1.01 | S. cerevisiae deletion strains, locus YBR135W, strain CKS1, active compounds read low 0.997 | S. cerevisiae deletion strains, locus YBR136W, strain MEC1, active compounds read low 1 | S. cerevisiae deletion strains, locus YBR160W, strain CDC28, active compounds read low 1 | S. cerevisiae deletion strains, locus YDL017W, strain CDC7, active compounds read low 1.01 | S. cerevisiae deletion strains, locus YDL028C, strain MPS1, active compounds read low 1 | [3] 1.01 | S. cerevisiae deletion strains, locus YDL108W, strain KIN28, active compounds read low 1 | S. cerevisiae deletion strains, locus YDL132W, strain cdc53, active compounds read low 0.993 | S. cerevisiae deletion strains, locus YDL214C, strain PRR2, active compounds read low 1.02 | S. cerevisiae deletion strains, locus YDR052C, strain DBF4, active compounds read low 1.01 | S. cerevisiae deletion strains, locus YDR054C, strain cdc34, active compounds read low 1.01 | S. cerevisiae deletion strains, locus YDR226W, strain ADK1, active compounds read low 0.991 | S. cerevisiae deletion strains, locus YDR477W, strain SNF1, active compounds read low 1.02 | S. cerevisiae deletion strains, locus YER123W, strain YCK3, active compounds read low 1 | S. cerevisiae deletion strains, locus YER133W, strain GLC7, active compounds read low 1.01 | S. cerevisiae deletion strains, locus YFL009W, strain cdc4, active compounds read low 1.01 | S. cerevisiae deletion strains, locus YFL029C, strain CAK1, active compounds read low 1 | S. cerevisiae deletion strains, locus YFR003C, strain YPI1, active compounds read low 1 | S. cerevisiae deletion strains, locus YFR019W, strain FAB1, active compounds read low 1 | S. cerevisiae deletion strains, locus YFR028C, strain CDC14, active compounds read low 1 | S. cerevisiae deletion strains, locus YGR040W, strain KSS1, active compounds read low 1.01 | [27] 1.12 | S. cerevisiae deletion strains, locus YGR092W, strain DBF2, active compounds read low 0.988 | [7] 1.1 | [28] 1 | [29] 1.09 | S. cerevisiae deletion strains, locus YHR205W, strain SCH9, active compounds read low 0.995 | S. cerevisiae deletion strains, locus YIL147C, strain SLN1, active compounds read low 1 | [30] 1.05 | S. cerevisiae deletion strains, locus YJL128C, strain PBS2, active compounds read low 0.995 | S. cerevisiae deletion strains, locus YJL157C, strain FAR1, active compounds read low 1.01 | S. cerevisiae deletion strains, locus YJR016C, strain ILV3, active compounds read low 0.995 | S. cerevisiae deletion strains, locus YJR066W, strain TOR1 (second series), active compounds read low 0.992 | [31] 1.13 | S. cerevisiae deletion strains, locus YKL048C, strain ELM1, active compounds read low 1.02 | S. cerevisiae deletion strains, locus YKL067W, strain YNK1, active compounds read low 0.995 | S. cerevisiae deletion strains, locus YKL101W, strain HSL1, active compounds read low 1 | S. cerevisiae deletion strains, locus YKL193C, strain SDS22, active compounds read low 1 | [32] 1.07 | [33] 1.03 | S. cerevisiae deletion strains, locus YLR133W, strain CKI1, active compounds read low 1.01 | S. cerevisiae deletion strains, locus YLR403W, strain SFP1, active compounds read low 1.02 | S. cerevisiae deletion strains, locus YML070W, strain DAK1, active compounds read low 0.999 | S. cerevisiae deletion strains, locus YMR001C, strain CDC5, active compounds read low 1 | S. cerevisiae deletion strains, locus YMR205C, strain PFK2 (second series), active compounds read low 1 | S. cerevisiae deletion strains, locus YMR277W, strain FCP1, active compounds read low 1 | S. cerevisiae deletion strains, locus YNL006W, strain LST8, active compounds read low 0.984 | S. cerevisiae deletion strains, locus YNL020C, strain ARK1, active compounds read low 1 | S. cerevisiae deletion strains, locus YNL161W, strain CBK1, active compounds read low 0.996 | [34] 0.986 | [35] 1.01 | S. cerevisiae deletion strains, locus YNL222W, strain SSU72, active compounds read low 0.995 | S. cerevisiae deletion strains, locus YNL307C, strain MCK1 (second series), active compounds read low 0.987 | S. cerevisiae deletion strains, locus YOL078W, strain AVO1, active compounds read low 1 | S. cerevisiae deletion strains, locus YOL136C, strain PFK27, active compounds read low 1 | S. cerevisiae deletion strains, locus YOR061W, strain CKA2, active compounds read low 1.02 | [36] 1.13 | [37] 1.02 | S. cerevisiae deletion strains, locus YOR329C, strain SCD5, active compounds read low 1.01 | S. cerevisiae deletion strains, locus YPL031C, strain PHO85, active compounds read low 1.02 | S. cerevisiae deletion strains, locus YPL153C, strain RAD53, active compounds read low 1 | S. cerevisiae deletion strains, locus YPL204W, strain HRR25, active compounds read low 0.999 | S. cerevisiae deletion strains, locus YPL209C, strain IPL1, active compounds read low 0.996 | [38] 1.01 | S. cerevisiae deletion strains, locus YPR025C, strain CCL1, active compounds read low 0.998 | S. cerevisiae deletion strains, locus YPR106W, strain ISR1, active compounds read low 1.01 | S. cerevisiae deletion strains, locus YPR111W, strain DBF20, active compounds read low 0.994 | S. cerevisiae deletion strains, strain NNK1, active compounds read low 1 | S. cerevisiae deletion strains, strain TSCII, active compounds read low 0.999
